In PubChem BioAssay (NCI):
This is part of a sample that, as a whole, favours compounds with a hit. Of some 83,000 tested, about 20% had one in any assay.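 Step 1: grow cells in 96-well plates. Step 2: add test compound at a single concentration. Step 3: incubate 48 h. Step 4: record percent growth.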 Activity calls are given as the source filed them. Rule for the calls: active = growth percent below 10; inactive = the rest.

What was measured:
Assay in all cases: NCI-60 one-dose screen, 48 h (100 = growth as untreated, 0 = no growth, -100 = all killed)
Details in all cases: 10 µM unless noted
HCT-15 colon = test system: HCT-15 colon
HT29 colon = test system: HT29 colon
SNB-75 CNS = test system: SNB-75 CNS
SNB-19 CNS = test system: SNB-19 CNS
U251 CNS = test system: U251 CNS
PC-3 prostate = test system: PC-3 prostate
SK-MEL-5 melanoma = test system: SK-MEL-5 melanoma
UACC-62 melanoma = test system: UACC-62 melanoma
LOX IMVI melanoma = test system: LOX IMVI melanoma
SK-MEL-28 melanoma = test system: SK-MEL-28 melanoma

Measured: growth

Brc1ccc2[nH]cc(-c3nc(-c4c[nH]c5ccncc45)cs3)c2c1
inactive: SNB-75 CNS 51.9%
active: HCT-15 colon -67.8% | HT29 colon -63.2% | SNB-19 CNS -79.5% | U251 CNS -83.9% | PC-3 prostate -66.8% | SK-MEL-5 melanoma -44.1% | UACC-62 melanoma -79.4% | LOX IMVI melanoma -97.4% | SK-MEL-28 melanoma -95.6%

CN1CCN(c2ccc(-c3ccc4ncc(C#N)c(Nc5ccc(F)c(Cl)c5)c4c3)cc2)CC1
inactive: HT29 colon 18.2% | SNB-75 CNS 75.5% | SNB-19 CNS 72.7% | U251 CNS 50% | PC-3 prostate 45.8% | SK-MEL-5 melanoma 58.1% | UACC-62 melanoma 69.7% | LOX IMVI melanoma 43%
active: HCT-15 colon -12.9% | SK-MEL-28 melanoma -43.1%

O=c1c2cccc(F)c2sc2c(NCCCNCCO)nc3ccccc3c12
inactive: HCT-15 colon 11.4% | SNB-75 CNS 45.5% | SNB-19 CNS 44.1% | U251 CNS 38.8% | PC-3 prostate 38.3% | SK-MEL-5 melanoma 71.7% | UACC-62 melanoma 59.8% | SK-MEL-28 melanoma 64.2%
active: HT29 colon -39.8% | LOX IMVI melanoma -86.6%

COc1ccc2c(c1)c(-c1nn3cc(-c4cccs4)nc3s1)cn2C
inactive: HCT-15 colon 47.6% | HT29 colon 52.1% | SNB-75 CNS 50.3% | SNB-19 CNS 82.5% | U251 CNS 65.9% | PC-3 prostate 69.6% | SK-MEL-5 melanoma 66.7% | UACC-62 melanoma 64.1% | LOX IMVI melanoma 54.1% | SK-MEL-28 melanoma 97.8%

COc1ccc(C(=O)COC(=O)[C@H](C[Se][Se]C[C@H](NC(=O)c2ccc(Br)cc2F)C(=O)OCC(=O)c2ccc(OC)cc2)NC(=O)c2ccc(Br)cc2F)cc1
inactive: HT29 colon 10.7%
active: HCT-15 colon -30.7% | SNB-75 CNS -95.6% | SNB-19 CNS -38.1% | U251 CNS -85.3% | PC-3 prostate -63.8% | SK-MEL-5 melanoma -8.07% | UACC-62 melanoma -89.5% | LOX IMVI melanoma -50.8% | SK-MEL-28 melanoma -74.5%

NCCCNc1nc2ccccc2c2c(=O)c3cc(F)cc(Cl)c3sc12
active: HT29 colon 4.38% | U251 CNS -63.9%
inactive: HCT-15 colon 64.1% | SNB-75 CNS 69.7% | SNB-19 CNS 89.4% | PC-3 prostate 59.4% | SK-MEL-5 melanoma 98.3% | UACC-62 melanoma 98.7% | LOX IMVI melanoma 79.4% | SK-MEL-28 melanoma 107%

O=C(Cc1ccc(F)c(Cl)c1)Nc1cc(C2(C(F)(F)F)CC2)nn1Cc1ccccc1
active: SNB-75 CNS -21.6% | SNB-19 CNS 9.43%
inactive: HCT-15 colon 93.9% | HT29 colon 18% | U251 CNS 24.3% | PC-3 prostate 86.8% | SK-MEL-5 melanoma 83.6% | UACC-62 melanoma 65.9% | LOX IMVI melanoma 86.3% | SK-MEL-28 melanoma 98%

CCCCC[C@H](O)C/C=C1/C(=O)C=C[C@@H]1C/C=C\CCCC(=O)OC
active: HT29 colon 3.13% | LOX IMVI melanoma -43.2%
inactive: HCT-15 colon 20.8% | SNB-75 CNS 96.5% | SNB-19 CNS 60.4% | U251 CNS 45.5% | PC-3 prostate 26.5% | SK-MEL-5 melanoma 38% | UACC-62 melanoma 13.6% | SK-MEL-28 melanoma 28.3%

COc1c(B(O)O)cc(F)cc1-c1nc2ccc3[nH]ncc3c2c2c1CCCC2
inactive: HT29 colon 13% | SNB-19 CNS 11.3% | U251 CNS 11.8% | PC-3 prostate 13.3% | SK-MEL-5 melanoma 17.1% | UACC-62 melanoma 20.6% | SK-MEL-28 melanoma 21.3%
active: HCT-15 colon 3.63% | SNB-75 CNS -94.5% | LOX IMVI melanoma 2.28%

CC(=O)CC[C@H]1C(=O)N[C@@H](C(C)C)C(=O)N[C@@H](Cc2cc(O)cc(F)c2)C(=O)N2CCC[C@H](N2)C(=O)O[C@H](/C(C)=C/C=C/C(=O)OC(C)(C)C)C/C=C/C=C/[C@H](O)[C@H](C)[C@H]1O
inactive: HCT-15 colon 26.6% | HT29 colon 29.6% | SNB-75 CNS 54.6% | SNB-19 CNS 70% | U251 CNS 43.3% | PC-3 prostate 48.6% | SK-MEL-5 melanoma 51% | UACC-62 melanoma 52.4% | LOX IMVI melanoma 48.6% | SK-MEL-28 melanoma 59.4%

COc1cc(-c2nc3sccn3c2-c2ccnc(NCCCNS(=O)(=O)c3ccc(F)cc3)n2)ccc1F
inactive: HCT-15 colon 44.8% | HT29 colon 61% | SNB-75 CNS 59.9% | SNB-19 CNS 96.3% | U251 CNS 91.4% | PC-3 prostate 46.8% | SK-MEL-5 melanoma 40.7% | UACC-62 melanoma 29.7% | LOX IMVI melanoma 48.3% | SK-MEL-28 melanoma 73.9%

N#C/C(=C\c1cccc2cnccc12)n1nnc2cccc(F)c21
inactive: HCT-15 colon 10.2% | HT29 colon 27.5% | SNB-19 CNS 80.7% | U251 CNS 78.9% | PC-3 prostate 48.7% | SK-MEL-5 melanoma 58.7% | UACC-62 melanoma 36.5% | LOX IMVI melanoma 14.9% | SK-MEL-28 melanoma 37.1%
active: SNB-75 CNS -5.04%

CN1C(=O)N(C)C2Nn3c(s/c(=C\c4ccccc4)c3=O)=NC21 (stereo not given)
inactive: HCT-15 colon 93.1% | HT29 colon 106% | SNB-75 CNS 71.4% | SNB-19 CNS 95.6% | U251 CNS 96.2% | PC-3 prostate 101% | SK-MEL-5 melanoma 101% | UACC-62 melanoma 90.9% | LOX IMVI melanoma 92.6% | SK-MEL-28 melanoma 105%
